Active and inactive are the calls of the source.

This experiment in a line: MM1S myeloma cell viability, profiling panel, resazurin fluorescence, basal, 24 h, PK04 Diversity Set (AID 1174). Note: test concentration not given here. The conditions noted are these: higher = more signal, called active from +8 up or from −8 down.
For `O=C1C2C=CC(C(O)Cc3ccccc3)N(n3cnnc3)C2C(=O)N1Cc1ccccc1` (centres undefined), the z-score was -1.04 (inactive).
For `Cc1ccc(S[C@]2(C(=O)NCCCN(C)C)CC(=O)N(Cc3ccccc3C(F)(F)F)[C@@H]2c2ccc(CO)cc2)cc1`, the z-score was 0.515 (inactive).
On to `COc1cc(C(O)C2C=CC3C(=O)NC(=O)C3N2Nc2ccccn2)cc(OC)c1OC` (centres undefined), for which the z-score was -1.57 (inactive).
Consider `C=CCNC(=O)[C@H]1[C@@H]2C(=O)O[C@@H](c3ccccc3)[C@@H](c3ccccc3)N2[C@@H](c2ccccc2OCCO)[C@]12C(=O)Nc1ccc(C#CCC(C(=O)OC)C(=O)OC)cc12`, for which the z-score is -7.81 (inactive).
Turning to `COCCOC(=O)N1C(=O)[C@@]2(c3cc(C#CCNC(N)=O)ccc31)[C@H](C(=O)N1CCN(c3ncccn3)CC1)[C@H]1C(=O)O[C@H](c3ccccc3)[C@H](c3ccccc3)N1[C@@H]2c1ccc(OCCO)cc1`, the z-score was -0.814 (inactive).
In the case of `CCOC(=O)C[C@H]1[C@H](OC(=O)c2ccc(C(=O)c3ccccc3)cc2)[C@@H](NC(=O)c2ccc3ccccc3c2)c2cc(OCCCO)ccc2N1C(=O)Cc1ccc(OC)cc1` it was 0.238 (inactive); in that of `C[C@H]1NC(=O)[C@@]23C(=O)N[C@@H](Cc4ccccc4)C2[C@H](C)[C@@]2(C)O[C@H]2C3/C=C/C/C=C\CNC(=O)[C@@H]2CCCN2C1=O` (some centres undefined), 0.607 (inactive); in that of `C=C(CCCC)/C(=C/C[C@@H](OC(=O)c1ccncc1)c1ccc(OCCO)cc1)c1cc(C(=O)OC)ccc1OC`, 0.234 (inactive).
In the case of `CN1C(=O)C2C=CC(C(O)c3ccc([N+](=O)[O-])cc3)N(N3CCCCC3)C2C1=O` (centres undefined) it was -0.51 (inactive); in that of `CC(C)C(=C=CC[C@H](O)c1ccc(OCCO)cc1)CCO`, -0.69 (inactive); in that of `C[C@H]1C2[C@H](Cc3ccccc3)NC(=O)[C@]23C(=O)N[C@H](Cc2ccccc2)C(=O)N2CCC[C@H]2C(=O)NC/C=C\C/C=C/C3[C@@H]2O[C@]12C` (some centres undefined), 1.22 (inactive).
As for `CN(C)CCCCCCNC(=O)[C@H]1C[C@H]2C(=O)N[C@@H](CCCCN)C(=O)N2[C@H]1c1cccc(OCCO)c1`, the z-score was -0.0889 (inactive).
With `C=CCC(OC(C)=O)[C@@H]1[C@@H](N(Cc2cc3ccccc3o2)C(=O)c2cccc3ccccc23)c2cc(OCCCO)ccc2N1C(=O)c1ccc(-c2ccccc2)cc1` (some centres undefined), the z-score is 0.353 (inactive).
For `COC(=O)[C@@]1(Cc2ccc(OC)cc2)[C@H]2c3cc(C(=O)N4CCCC4)n(Cc4ccc(O)c(OC)c4)c3C[C@H]2CN1C(=O)c1ccccc1`, the z-score is -0.431 (inactive).
In the case of `COC(=O)[C@@]1(Cc2ccc(OC)cc2)[C@H]2c3cc(C(=O)N4CCCC4)n(Cc4ccc(C)c(F)c4F)c3C[C@H]2CN1C(=O)c1ccccc1` it was -1.4 (inactive).
In the case of `C=CCOC(=O)[C@H]1[C@@H]2C(=O)O[C@@H](c3ccccc3)[C@@H](c3ccccc3)N2[C@@H](c2ccc(OCCOC(=O)[C@@H]3C[C@@H]4C(=O)N[C@@H](CCCCNC(C)=O)C(=O)N4[C@@H]3c3ccc(O)cc3)cc2)[C@]12C(=O)Nc1ccccc12` it was -0.0524 (inactive); in that of `COC(=O)[C@@]1(Cc2ccc(OC)cc2)[C@H]2c3cc(C(=O)N(C)C)n(Cc4ccc(S(C)(=O)=O)cc4)c3C[C@H]2CN1C(=O)c1ccccc1`, -0.19 (inactive); in that of `CC(C)=CCN[C@H](CO)c1ccccc1`, -0.362 (inactive).
In the case of `COC(=O)[C@@]1(Cc2ccc(F)cc2)[C@H]2c3cc(C(=O)N4CCCC4)n(Cc4ccc(S(C)(=O)=O)cc4)c3C[C@H]2CN1C(=O)c1ccccc1`, the z-score was -1.03 (inactive).
In the case of `COc1ccc(C#Cc2ccc3c(c2)[C@]2(C(=O)N3)[C@H](C(=O)Nc3nc4ccccc4s3)[C@H]3C(=O)O[C@H](c4ccccc4)[C@H](c4ccccc4)N3[C@@H]2c2ccc(O)cc2)cc1`, the z-score was 0.283 (inactive).
In the case of `[N-]=[N+]=Nc1ccccc1[C@H]1OC(c2ccc(OCCCO)cc2)=N[C@@]1(CCS(=O)(=O)c1ccccc1)C(N)=O` it was 0.952 (inactive); in that of `CC(C)c1ccc(NN2C(C(O)c3ccc(B(O)O)cc3)C=CC3C(=O)N(c4ccccc4)C(=O)C32)cc1` (centres undefined), -1.2 (inactive); in that of `COC(=O)[C@@]1(Cc2ccc(F)cc2)[C@H]2c3cc(C(=O)N(C)C)n(Cc4ccccc4)c3C[C@H]2CN1C(=O)c1ccccc1`, -0.946 (inactive).
As for `[N-]=[N+]=Nc1ccccc1[C@@H]1OC(c2ccc(OCCCO)cc2)=N[C@]1(Cc1ccccc1)C(=O)N1CCOCC1`, the z-score was -1.6 (inactive).

The values above are taken from PubChem BioAssay.
